From PubChem BioAssay
Hits are enriched below; roughly 1.7% of the tested compounds scored in any of these assays.
LYPLA2 inh: LYPLA2 (human) inhibition in PME1 counter-screen. hit rate 0.38% among 320,000. O95372. inhibition, % at 5.9 µM. recombinant LYPLA2, FP-Rh probe fluorescence polarization;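 active = inhibition above the screen-wide mean plus 3 SD, limit set per campaign, cut at about 26% in these data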;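 also: 0% = LYPLA2 with DMSO and 100% = wells lacking LYPLA2 enzyme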
p97 ATPase inh: human p97 ATPase inhibition | P55072 | recombinant p97 ATPase, Kinase-Glo ATP luminescence, 3 h | inhibition, % at 8 µM | hit rate 0.42% among 220,000; in the data active = inhibition above about 15%;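 also: 0% = DMSO vehicle and 100% = wells lacking enzyme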
Hck Nef HTS: human Hck-Nef kinase inhibition | hit rate 0.68% among 220,000 | P08631 | inhibition, % at 20 µM | Recombinant Hck-YEEI plus Nef, Z-Lyte FRET kinase assay;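 active = Hck-Nef kinase inhibition above about 50%, limit read from the data; inactive = inhibition below that limit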;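 also: 0% = DMSO with Hck plus Nef and 100% = Hck alone without Nef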
LYPLA1 counter: counter-screen for PME1 inhibitors: inhibitors of human LYPLA1 | O75608 | recombinant LYPLA1, FP-Rh probe fluorescence polarization | inhibition, % at 5.9 µM | hit rate 0.16% among 320,000 | AID 2174;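 active = inhibition above the mean of all tested compounds plus 3 SD, set per campaign, cut at about 14% in these data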;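 also: inhibitors block serine hydrolase probe labeling of LYPLA1 so polarization falls; 0% = enzyme with DMSO and 100% = wells lacking LYPLA1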
Rin1 Abl inh: blocks binding of human Rin1 to Abl. P00519+Q13671. TR-FRET Rin1/Abl binding, biochemical. inhibition, % at 7.35 µM. hit rate 0.4% among 360,000. AID 588664; in the data active = inhibition above about 5%, passing the limit was not always enough
PREPL inh: inhibits the human prolyl oligopeptidase-like enzyme; AID 2751; hit rate 0.68% among 320,000; recombinant PREPL, fluorescence polarization activity-based probe; inhibition, % at 5.96 µM; Q4J6C6;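 also: 0% = enzyme with DMSO and 100% = wells lacking enzyme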
Target sequence (Q4J6C6 whole entry, looked up): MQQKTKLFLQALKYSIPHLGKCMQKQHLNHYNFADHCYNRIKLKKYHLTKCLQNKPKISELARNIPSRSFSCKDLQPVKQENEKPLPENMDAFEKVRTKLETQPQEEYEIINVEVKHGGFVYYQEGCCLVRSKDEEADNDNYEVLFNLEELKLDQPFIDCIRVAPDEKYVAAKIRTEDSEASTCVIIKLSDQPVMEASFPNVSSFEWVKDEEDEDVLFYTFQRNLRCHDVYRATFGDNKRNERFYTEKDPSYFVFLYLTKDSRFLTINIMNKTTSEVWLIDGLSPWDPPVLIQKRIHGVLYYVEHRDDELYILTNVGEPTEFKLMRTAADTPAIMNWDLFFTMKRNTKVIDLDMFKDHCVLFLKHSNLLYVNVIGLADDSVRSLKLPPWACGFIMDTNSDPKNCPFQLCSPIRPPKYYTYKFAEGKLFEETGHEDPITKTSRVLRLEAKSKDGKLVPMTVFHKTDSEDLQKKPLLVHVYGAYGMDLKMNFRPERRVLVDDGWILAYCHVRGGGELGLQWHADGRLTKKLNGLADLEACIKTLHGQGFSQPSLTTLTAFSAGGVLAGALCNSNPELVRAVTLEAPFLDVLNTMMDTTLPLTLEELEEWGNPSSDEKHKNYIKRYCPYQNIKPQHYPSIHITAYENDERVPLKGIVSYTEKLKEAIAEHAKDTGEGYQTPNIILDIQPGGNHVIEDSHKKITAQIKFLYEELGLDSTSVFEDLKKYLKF
PREPL confirm: human PREPL inhibition, confirmation; shares compounds with PREPL inh; recombinant PREPL, fluorescence polarization activity probe; inhibition, % at 5.96 µM; hit rate 67% among 2,000; AID 2803;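 also: 0% = protein with DMSO and 100% = wells lacking protein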
Hck-Nef confirm: confirmation of Hck-Nef kinase inhibitors. shares compounds with Hck Nef HTS. Recombinant Hck-YEEI:Nef, Z-Lyte FRET kinase assay. calls only at 10 µM. hit rate 28% among 1,300. AID 463188;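 active = average inhibition of at least 50%, with Z-scores no higher than 3 in both the phospho-tyrosine peptide and fluorescence counterscreens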
* = called active by the depositor; i = inactive; / = no result given; + = active, no number. Rule as the data show it, unless noted: active = inhibition above about 43%; inactive = the rest.

SMILES	LYPLA2 inh	p97 ATPase inh	Hck Nef HTS	LYPLA1 counter	Rin1 Abl inh	PREPL inh	Hck-Nef confirm	others
O=C1NC(=O)N(c2ccc(Cl)cc2)C(=O)/C1=C/c1coc2ccc(O)cc2c1=O	-11	1	75*	-8	-3	3	+
O=[N+]([O-])c1ccc(-[n+]2c(-c3ccccc3)cc(-c3ccccc3)cc2-c2ccccc2)cc1	3	/	/	4	-1	43*	/	PREPL confirm=39
Cc1cccc(N=C2c3cc([N+](=O)[O-])ccc3-c3c2cc([N+](=O)[O-])cc3[N+](=O)[O-])c1	/	/	/	/	2	/	/
COc1ccc(/C=C2/C(=O)N(Cc3ccco3)C(=O)N(C(C)C)C2=O)cc1	-4	4	95*	-8	-5	3	i
COc1ccc(N2C(=O)NC(=O)/C(=C\c3ccc([N+](=O)[O-])s3)C2=O)cc1	-3	-1	64*	-6	5	24	i
CC(C)(C)C(=O)N1Cc2cc(N3CCOCC3)ccc2-n2nncc2C1	/	/	/	/	3	/	/
CC1=C[C@@H]2c3cccc4[nH]cc(c34)C[C@H]2N(C)C1	3	/	/	1	-8	58*	/	PREPL confirm=44*
O=C(O)CCn1cc(C=C2C(=O)NC(=S)NC2=O)c(-c2ccccc2)n1	1	6	90*	-1	0	-1	i
O=C1NC(=O)N(c2ccccc2)C(=O)/C1=C/c1coc2ccc(O)cc2c1=O	4	7	87*	0	-5	4	+
CCCCCCn1c(N)c(C(=O)NCCN2CCOCC2)c2nc3ccccc3nc21	-10	-5	65*	-3	-2	32	i
CCOc1cc2c(cc1OCC)-n1cccc1C(c1cccc(F)c1)NC2 (centres undefined)	-2	/	/	0	0	-6	/
O=C([O-])c1ccc(-[n+]2c(-c3ccccc3)cc(-c3ccccc3)cc2-c2ccccc2)cc1	0	/	/	2	4	26	/
COc1ccc(CN2Cc3cc(N4CCOCC4)ccc3-n3nncc3C2)cc1	/	/	/	/	4	/	/
C=CC[C@@H](C)CC(=O)C(CCCN=[N+]=[N-])SOOc1ccccc1 (some centres undefined)	2	/	/	0	2	-18	/
Nc1c(C(=O)NCc2ccco2)c2nc3ccccc3nc2n1Cc1ccc(F)cc1	2	5	57*	0	2	11	i
Nc1cc2nc3ccccc3nc2cc1N	-5	6	57*	-6	-2	28	i
O=C1NC(=O)N(Cc2ccco2)C(=O)/C1=C/c1ccc(-c2cccc([N+](=O)[O-])c2)o1	5	15*	52*	1	-2	16	+
CN1C(=O)NC(=O)C(N=Nc2ccc(Cl)cc2)C1=O (centres undefined)	/	/	/	/	-1	/	/
CC1=NCCc2c1[nH]c1cc(O)ccc21	4	/	/	7	-10	51*	/	PREPL confirm=10
Clc1ccc(C[n+]2c(-c3ccccc3)cc(-c3ccccc3)cc2-c2ccccc2)cc1	3	/	/	0	-4	71*	/	PREPL confirm=63*
CCCNC(=O)c1c(N)n(CC2CCCO2)c2nc3ccccc3nc12 (centres undefined)	5	3	57*	2	3	12	/
CNS(=O)(=O)c1ccc(N=Cc2c(O)n(-c3ccc(C)cc3)c(=O)[nH]c2=O)cc1	3	9	17	3	0	-10	/
COc1ccc(-n2c(/C=C/c3ccc(O)cc3)nc3ccccc3c2=O)cc1	-4	/	/	1	-3	6	/
COC(=O)C12CCc3cc(OC)ccc3C1=CC(=O)C2 (centres undefined)	/	/	/	/	-5	/	/
Nc1c(C(=O)OC2CCCCC2)c2nc3ccccc3nc2n1CC1CCCO1 (centres undefined)	4	2	30	-4	-6	8	/
SMILES	LYPLA2 inh	p97 ATPase inh	Hck Nef HTS	LYPLA1 counter	Rin1 Abl inh	PREPL inh	Hck-Nef confirm	others
CCN1CCN(CC(=O)c2c(C)n(Cc3ccccc3)c3ccc(OC)cc23)CC1	3	0	8	-2	4	5	/
COc1ccc(N2C(=O)/C(=C/C=C/c3ccccc3[N+](=O)[O-])C(=O)NC2=S)cc1	/	5	63*	/	/	/	+
O=C1NC(=O)N(CCc2ccc(F)cc2)C(=O)/C1=C/c1ccco1	-7	8	167*	-9	0	12	+
CCc1nnc(NS(=O)(=O)c2ccc(N=Cc3c(O)n(-c4ccc(Cl)cc4)c(=O)[nH]c3=O)cc2)s1	-1	7	56*	3	3	6	i
CCCCc1nc2ccccc2c(=O)n1-c1ccccc1O	-4	-6	0	2	0	111*	/	PREPL confirm=-2
Cc1cccc(N2C(=O)NC(=O)/C(=C/c3ccc(-c4ccc(C(=O)O)c(Cl)c4)o3)C2=O)c1	-7	6	59*	-4	/	1	i
Cc1ccc(/C=C2/C(=O)NC(=O)N(CCc3ccc(F)cc3)C2=O)o1	2	1	16	-5	1	-3	/
CN(C)c1ccc(/C=C2/C(=O)NC(=O)N(Cc3ccco3)C2=O)cc1	-10	7	1	-7	-1	-8	/
CC(C)OCCCNC(=O)c1c(N)n(CC2CCCO2)c2nc3ccccc3nc12 (centres undefined)	-3	-7	52*	0	10	15	/
CC12Cc3cn[nH]c3C=C1CCC1C2CCC2(C)C1CCC2(C)O (centres undefined)	/	/	/	/	0	/	/
O=C1NC(=O)N(CCc2ccc(F)cc2)C(=O)/C1=C/c1cccs1	-1	0	149*	-3	0	3	+
COC(=O)C1=C(c2ccc(F)cc2OCc2ccccc2)C[C@@H]2CC[C@H]1N2C(=O)NCCc1ccc(F)cc1	2	/	/	-1	1	12	/
C=CCN1C(=O)NC(=O)/C(=C\c2ccc(-c3ccccc3[N+](=O)[O-])o2)C1=O	2	4	70*	1	1	10	+
Clc1cccc(NC2=NCCS2)c1	/	/	/	/	3	/	/
CCC1(NS(=O)(=O)c2ccc(N)cc2)C(=O)N(C)C(=O)N(C)C1=O	/	/	/	/	5	/	/
O=C(Cc1ccccc1)N1CCN(Cc2ccc(F)cc2)CC1	-2	/	/	0	3	-5	/
O=C(NC1CCCCC1)N1Cc2cc(-c3ccccc3)ccc2-n2nncc2C1	/	/	/	/	3	/	/
C=CCN1C(=O)/C(=C/c2ccc(N3CCOCC3)o2)C(=O)NC1=S	-30	4	3	-17	-13	-6	/
COC(=O)C1=COC(C)C2CN3CCc4c([nH]c5cc(OC)ccc45)C3CC12 (centres undefined)	/	/	/	/	1	/	/
COc1ccc(N2C(=O)/C(=C/c3cccs3)C(=O)NC2=S)cc1	0	2	21	-1	0	6	/
